Source: PubChem BioAssay (EPA / NIEHS)
The source made the active and inactive calls. The calls were made as follows: active = hit-call score of the fitted dose curve at least 0.9, where 1 is the maximum; inactive = score below 0.9.

Tests used:
[1] = ATG_GLI_CIS: Attagene CIS-FACTORIAL HepG2 Assay for human Zinc Finger Protein GLI1 (AID 2282945); conditions: HepG2, Attagene cis-factorial reporter mRNA, GLI element; actives raise or lower the signal
Outline: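 Bidirectional curve fits relative to DMSO, using reporter mRNA levels from RT-PCR plus capillary electrophoresis. Cells were HepG2 transiently carrying cis-regulated reporter constructs, harvested 24 h after dosing.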

[2] = biological target: Bile acid receptor (Homo sapiens) (UniProt Q96RI1); assay: ATG_IR1_CIS: Attagene CIS-FACTORIAL HepG2 Assay for human Nuclear Receptor Subfamily 1 Group H Member 4 (NR1H4), IR1 submotif (AID 2282946); conditions: IR1 reporter transcription, actives raise or lower the signal
Sequence of Bile acid receptor (Homo sapiens) (Q96RI1 whole entry, looked up, the tested form may be a part): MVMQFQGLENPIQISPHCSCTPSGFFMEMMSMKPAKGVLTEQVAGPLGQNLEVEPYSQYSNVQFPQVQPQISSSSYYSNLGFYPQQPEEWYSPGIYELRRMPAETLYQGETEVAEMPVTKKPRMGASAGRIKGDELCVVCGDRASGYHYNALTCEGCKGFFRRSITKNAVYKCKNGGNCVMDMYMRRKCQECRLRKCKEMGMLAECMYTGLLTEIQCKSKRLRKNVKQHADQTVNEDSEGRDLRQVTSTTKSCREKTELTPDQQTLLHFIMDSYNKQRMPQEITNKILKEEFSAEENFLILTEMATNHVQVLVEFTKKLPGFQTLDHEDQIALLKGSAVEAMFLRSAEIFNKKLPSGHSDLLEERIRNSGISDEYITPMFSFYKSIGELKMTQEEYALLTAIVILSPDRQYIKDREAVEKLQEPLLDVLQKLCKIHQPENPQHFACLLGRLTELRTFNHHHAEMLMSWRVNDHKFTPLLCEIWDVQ
Outline: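 Cells (human HepG2) carry transiently transfected cis-promoter reporter transcription units. Compounds are incubated 24 h, total RNA is reverse-transcribed and amplified, and labelled fragments are resolved by capillary electrophoresis. Curves use DMSO as baseline.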

[3] = ATG_GRE_CIS: Attagene CIS-FACTORIAL HepG2 Assay for human Glucocorticoid Response Elements (GRE) (AID 2282947); conditions: HepG2 GRE cis-reporter, Attagene multiplex mRNA; actives raise or lower the signal
Outline: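 Transient MRTU transfection of human HepG2 liver cells; cis-regulated reporters report endogenous factors. 24 h dosing → RNA isolation → RT-PCR → 6-FAM primer extension → HpaI cut → CE fragment analysis. Bidirectional fit, DMSO negative control.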

[4] = ATG_ISRE_CIS: Attagene CIS-FACTORIAL HepG2 Assay for human Interferon Regulatory Factor 1 (IRF1) binding to an Interferon-Stimulated Response Element (ISRE) (AID 2282948); conditions: HepG2 ISRE cis-reporter (Attagene), mRNA transcription readout; actives raise or lower the signal
Outline: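 HepG2 cells transiently transfected with multiplexed cis-promoter reporter units; after 24 h compound exposure, reporter mRNA quantified by RT-PCR, FAM labelling, HpaI digestion and capillary electrophoresis. Bidirectional fit versus DMSO baseline.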

[5] = ATG_M_32_CIS: Attagene CIS-FACTORIAL HepG2 Assay for M32 Transcription Factor (Internal Marker) (AID 2282949); conditions: HepG2 Attagene cis-factorial M32 reporter, mRNA; actives raise or lower the signal;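 also: background control marker of the multiplexed CIS panel rather than a real target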
Outline: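 Fluorescent capillary electrophoresis peaks of HpaI-digested, FAM-labelled RT-PCR reporter products give the signal. Source: transiently transfected human liver HepG2 cells, 24 h after chemical dosing; bidirectional fitting against DMSO.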

[6] = ATG_M_06_CIS: Attagene CIS-FACTORIAL HepG2 Assay for M06 Transcription Factor (Internal Marker) (AID 2282950); conditions: HepG2 Attagene CIS-FACTORIAL M06 internal marker reporter; actives raise or lower the signal
Outline: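 One of many multiplexed endpoints: HepG2 reporter mRNA after 24 h dosing, detected by RT-PCR and capillary electrophoresis fluorescence; gain or loss of signal analysed against DMSO.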

[7] = biological target: Hypoxia-inducible factor 1-alpha (Homo sapiens) (UniProt Q16665); assay: ATG_HIF1a_CIS: Attagene CIS-FACTORIAL HepG2 Assay for human Hypoxia Inducible Factor 1 (HIF1A) (AID 2282951); conditions: HepG2 Attagene cis-factorial HIF1a reporter transcription; actives raise or lower the signal
Sequence of Hypoxia-inducible factor 1-alpha (Homo sapiens) (Q16665 whole entry, looked up): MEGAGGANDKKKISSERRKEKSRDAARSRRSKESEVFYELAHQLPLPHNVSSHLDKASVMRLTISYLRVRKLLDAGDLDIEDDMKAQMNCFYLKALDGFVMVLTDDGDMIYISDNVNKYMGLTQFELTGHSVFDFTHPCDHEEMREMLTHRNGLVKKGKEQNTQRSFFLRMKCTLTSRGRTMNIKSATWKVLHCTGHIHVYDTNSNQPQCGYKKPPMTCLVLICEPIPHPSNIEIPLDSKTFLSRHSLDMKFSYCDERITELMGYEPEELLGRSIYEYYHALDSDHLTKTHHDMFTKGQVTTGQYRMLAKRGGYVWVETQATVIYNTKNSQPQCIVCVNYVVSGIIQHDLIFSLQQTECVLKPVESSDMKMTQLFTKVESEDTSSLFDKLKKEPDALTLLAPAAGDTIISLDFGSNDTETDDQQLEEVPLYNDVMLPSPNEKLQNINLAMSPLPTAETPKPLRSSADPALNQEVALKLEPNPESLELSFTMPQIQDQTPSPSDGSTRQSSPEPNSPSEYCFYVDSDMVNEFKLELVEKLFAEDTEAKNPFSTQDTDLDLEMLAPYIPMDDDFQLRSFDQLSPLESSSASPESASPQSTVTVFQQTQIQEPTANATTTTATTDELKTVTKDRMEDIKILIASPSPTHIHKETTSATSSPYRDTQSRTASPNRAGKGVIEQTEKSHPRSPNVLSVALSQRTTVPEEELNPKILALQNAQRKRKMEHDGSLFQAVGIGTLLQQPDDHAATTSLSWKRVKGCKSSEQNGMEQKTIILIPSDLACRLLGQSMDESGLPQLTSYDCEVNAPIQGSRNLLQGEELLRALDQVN
Outline: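 HepG2, transient cis-reporter library, 24 h dosing. RNA → RT (oligo dT) → PCR → 6-FAM primer extension → HpaI → CE. Bidirectional curve fit vs DMSO.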

[8] = biological target: Hepatocyte nuclear factor 6 (Homo sapiens) (UniProt Q9UBC0); assay: ATG_HNF6_CIS: Attagene CIS-FACTORIAL HepG2 Assay for human Hepatocyte Nuclear Factor 6 (HNF6) (AID 2282952); conditions: HepG2 Attagene cis-factorial HNF6 reporter transcription; actives raise or lower the signal
Sequence of Hepatocyte nuclear factor 6 (Homo sapiens) (Q9UBC0 whole entry, looked up, the tested form may be a part): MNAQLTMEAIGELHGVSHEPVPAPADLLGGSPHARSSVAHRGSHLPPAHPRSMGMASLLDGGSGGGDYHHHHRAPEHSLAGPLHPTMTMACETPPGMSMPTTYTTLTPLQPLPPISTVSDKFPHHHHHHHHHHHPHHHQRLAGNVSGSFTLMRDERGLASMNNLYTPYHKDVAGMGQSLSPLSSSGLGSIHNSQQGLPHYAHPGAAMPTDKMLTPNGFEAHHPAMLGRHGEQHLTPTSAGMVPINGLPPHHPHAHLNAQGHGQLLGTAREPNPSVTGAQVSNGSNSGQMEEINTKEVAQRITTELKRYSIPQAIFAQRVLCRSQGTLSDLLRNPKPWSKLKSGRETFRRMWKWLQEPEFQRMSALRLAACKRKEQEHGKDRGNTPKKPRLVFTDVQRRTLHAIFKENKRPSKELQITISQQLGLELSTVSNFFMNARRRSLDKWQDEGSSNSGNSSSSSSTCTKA
Outline: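 HepG2 cells transiently transfected with cis-element-driven multiplexed reporter units measuring endogenous transcription factor activity. After 24 h exposure, reporter mRNA quantified by RT-PCR, FAM-labelled fragments and capillary electrophoresis; bidirectional fitting versus DMSO.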

[9] = biological target: Heat shock factor protein 1 (Homo sapiens) (UniProt Q00613); assay: ATG_HSE_CIS: Attagene CIS-FACTORIAL HepG2 Assay for human Heat Shock Transcription Factor 1 (HSE) (AID 2282953); conditions: HepG2 HSE cis-reporter, Attagene RNA transcription; actives raise or lower the signal
Sequence of Heat shock factor protein 1 (Homo sapiens) (Q00613 whole entry, looked up): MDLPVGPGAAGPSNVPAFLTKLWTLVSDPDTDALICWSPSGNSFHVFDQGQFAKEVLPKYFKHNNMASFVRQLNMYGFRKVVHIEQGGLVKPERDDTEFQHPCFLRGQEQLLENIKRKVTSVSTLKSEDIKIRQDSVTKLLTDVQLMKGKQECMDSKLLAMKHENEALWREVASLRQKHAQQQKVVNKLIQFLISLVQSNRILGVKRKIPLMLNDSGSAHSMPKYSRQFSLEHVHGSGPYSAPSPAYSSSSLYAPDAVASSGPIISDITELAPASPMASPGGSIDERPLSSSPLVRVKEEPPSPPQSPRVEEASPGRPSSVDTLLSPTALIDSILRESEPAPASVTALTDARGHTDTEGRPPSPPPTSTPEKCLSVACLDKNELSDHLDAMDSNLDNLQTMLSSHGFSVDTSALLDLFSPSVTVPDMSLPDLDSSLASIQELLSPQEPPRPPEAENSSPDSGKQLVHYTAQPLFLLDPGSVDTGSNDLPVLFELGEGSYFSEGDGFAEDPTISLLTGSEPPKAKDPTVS
Outline: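 Using HepG2 with transfected cis-driven reporter constructs, compound effects on endogenous factor activity are scored as reporter mRNA change at 24 h. Detection: RT-PCR, HpaI digestion, capillary electrophoresis; bidirectional fitting to DMSO.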

[10] = ATG_MRE_CIS: Attagene CIS-FACTORIAL HepG2 Assay for human Metal Responsive Element (MRE) (AID 2282954); conditions: HepG2 MRE cis-reporter transcription, Attagene multiplex; actives raise or lower the signal
Outline: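 Transient MRTU transfection of HepG2 (FuGene 6); 24 h dosing; total RNA → oligo(dT) RT, PCR, 6-FAM primer extension, HpaI cut, CE. Bidirectional fit vs DMSO.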

[11] = biological target: Paired box protein Pax-6 (Homo sapiens) (UniProt P26367); assay: ATG_Pax6_CIS: Attagene CIS-FACTORIAL HepG2 Assay for human Paired Box 6 (PAX6) (AID 2282956); conditions: HepG2 CIS-FACTORIAL PAX6 reporter transcription, RNA readout; actives raise or lower the signal
Sequence of Paired box protein Pax-6 (Homo sapiens) (P26367 whole entry, looked up): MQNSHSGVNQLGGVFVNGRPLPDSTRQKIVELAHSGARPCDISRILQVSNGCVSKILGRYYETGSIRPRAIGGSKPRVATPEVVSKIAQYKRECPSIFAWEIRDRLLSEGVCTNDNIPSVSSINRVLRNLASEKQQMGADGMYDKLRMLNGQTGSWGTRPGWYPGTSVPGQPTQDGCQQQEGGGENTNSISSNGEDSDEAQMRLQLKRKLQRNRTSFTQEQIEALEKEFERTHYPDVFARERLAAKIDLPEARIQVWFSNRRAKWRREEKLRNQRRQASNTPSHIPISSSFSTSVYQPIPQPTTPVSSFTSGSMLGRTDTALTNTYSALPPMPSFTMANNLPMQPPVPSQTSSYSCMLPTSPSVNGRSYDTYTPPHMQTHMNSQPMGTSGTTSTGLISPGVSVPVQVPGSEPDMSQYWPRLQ
Outline: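 HepG2 cells transiently transfected with multiplexed cis-promoter reporter units (endogenous TF activity) were dosed for 24 h. Reporter mRNA was quantified by RT-PCR, 6-FAM labeling, HpaI digestion and capillary electrophoresis; bidirectional fitting versus DMSO baseline.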

[12] = ATG_PXRE_CIS: Attagene CIS-FACTORIAL HepG2 Assay for human Pregnane X Receptor Element (PXRE) (AID 2282957); conditions: HepG2 Attagene CIS-FACTORIAL PXRE reporter, mRNA; actives raise or lower the signal
Outline: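 HepG2 cells transiently transfected with cis-element-driven multiplexed reporter units; after 24 h chemical exposure, reporter mRNA measured by RT-PCR, 6-FAM labelling, HpaI digestion and capillary electrophoresis. Bidirectional fitting relative to DMSO.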

[13] = ATG_PPRE_CIS: Attagene CIS-FACTORIAL HepG2 Assay for human Peroxisome Proliferator-activated Response Element (PPRE) (AID 2282958); conditions: HepG2 PPRE cis-element reporter, Attagene transcription factor profiling; actives raise or lower the signal
Outline: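 Transcript-level reporter induction in transfected HepG2 cells after 24 h chemical exposure, quantified by fluorescence from RT-PCR products separated by capillary electrophoresis.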

[14] = ATG_Sox_CIS: Attagene CIS-FACTORIAL HepG2 Assay for human SRY-box transcription factor (SOX) (AID 2282960); conditions: HepG2 Attagene cis-factorial SOX reporter, mRNA; actives raise or lower the signal
Outline: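 Cells were transfected with reporter constructs under cis-regulatory promoters, then exposed to chemicals for 24 h. Reporter transcripts were quantified by fluorescence after RT-PCR and capillary electrophoresis; activity was fitted in both directions against DMSO.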

[15] = biological target: Transcription factor Sp1 (Homo sapiens) (UniProt P08047); assay: ATG_Sp1_CIS: Attagene CIS-FACTORIAL HepG2 Assay for human Specificity Protein 1 (Sp1) (AID 2282961); conditions: HepG2 Sp1 cis-reporter transcription, actives raise or lower the signal
Sequence of Transcription factor Sp1 (Homo sapiens) (P08047 whole entry, looked up): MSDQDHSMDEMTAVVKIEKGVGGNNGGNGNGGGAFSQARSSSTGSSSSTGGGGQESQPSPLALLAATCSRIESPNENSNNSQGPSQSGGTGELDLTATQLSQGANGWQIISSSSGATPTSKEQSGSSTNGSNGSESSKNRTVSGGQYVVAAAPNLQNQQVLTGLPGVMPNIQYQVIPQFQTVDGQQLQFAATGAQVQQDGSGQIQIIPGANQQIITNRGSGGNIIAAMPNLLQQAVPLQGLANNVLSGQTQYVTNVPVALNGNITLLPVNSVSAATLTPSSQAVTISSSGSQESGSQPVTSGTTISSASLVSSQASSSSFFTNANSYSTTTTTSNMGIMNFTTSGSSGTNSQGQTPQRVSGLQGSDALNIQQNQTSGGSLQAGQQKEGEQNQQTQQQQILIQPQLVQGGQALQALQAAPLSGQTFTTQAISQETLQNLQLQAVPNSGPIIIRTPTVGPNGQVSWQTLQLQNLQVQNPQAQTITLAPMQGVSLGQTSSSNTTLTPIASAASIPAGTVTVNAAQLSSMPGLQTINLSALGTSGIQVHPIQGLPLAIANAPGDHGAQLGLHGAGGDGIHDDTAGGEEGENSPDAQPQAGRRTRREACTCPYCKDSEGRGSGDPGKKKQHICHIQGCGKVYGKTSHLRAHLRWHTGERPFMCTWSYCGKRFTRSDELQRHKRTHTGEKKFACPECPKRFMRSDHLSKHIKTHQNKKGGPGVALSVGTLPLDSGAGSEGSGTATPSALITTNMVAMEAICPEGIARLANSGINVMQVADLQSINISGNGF
Outline: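 Measures mRNA induction of an Sp1-linked reporter in HepG2 cells 24 h post-dosing. Multiplexed reporters read by RT-PCR and capillary electrophoresis; DMSO serves as negative control and baseline.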

[16] = ATG_SREBP_CIS: Attagene CIS-FACTORIAL HepG2 Assay for human Sterol Regulatory Element Binding (SREBP) (AID 2282962); conditions: HepG2 Attagene cis-factorial SREBP reporter, mRNA; actives raise or lower the signal
Outline: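 HepG2 cells transiently transfected with multiplexed cis-element reporter units report endogenous transcription factor activity. After 24 h of chemical exposure, reporter mRNA was quantified by RT-PCR, 6-FAM labelling, HpaI digestion and capillary electrophoresis; bidirectional fits used DMSO as baseline.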

[17] = ATG_TA_CIS: Attagene CIS-FACTORIAL HepG2 Assay for human TA Basal Promoter (AID 2282964); conditions: HepG2 Attagene CIS-factorial TA basal promoter reporter; actives raise or lower the signal
Outline: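 Transient MRTU transfection of HepG2 preceded 24 h compound exposure. Reporter mRNA levels were then read by RT-PCR with capillary electrophoresis, and this background-control endpoint was fitted bidirectionally to DMSO.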

[18] = ATG_RORE_CIS: Attagene CIS-FACTORIAL HepG2 Assay for human RAR-related Orphan Receptor Element (RORE) (AID 2282959); conditions: HepG2 Attagene cis-factorial RORE reporter, mRNA; actives raise or lower the signal
Outline: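 Multiplexed reporter assay measuring mRNA induction from a cis promoter element in transiently transfected HepG2 cells after 24 h treatment. Detection via RT-PCR and capillary electrophoresis fluorescence; DMSO serves as baseline.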

[19] = biological target: Signal transducer and activator of transcription 3 (Homo sapiens) (UniProt P40763); assay: ATG_STAT3_CIS: Attagene CIS-FACTORIAL HepG2 Assay for human Signal Transducer and Activator of Transcription 3 (STAT3) (AID 2282963); conditions: HepG2, Attagene cis-factorial STAT3 reporter transcription; actives raise or lower the signal
Sequence of Signal transducer and activator of transcription 3 (Homo sapiens) (P40763 whole entry, looked up): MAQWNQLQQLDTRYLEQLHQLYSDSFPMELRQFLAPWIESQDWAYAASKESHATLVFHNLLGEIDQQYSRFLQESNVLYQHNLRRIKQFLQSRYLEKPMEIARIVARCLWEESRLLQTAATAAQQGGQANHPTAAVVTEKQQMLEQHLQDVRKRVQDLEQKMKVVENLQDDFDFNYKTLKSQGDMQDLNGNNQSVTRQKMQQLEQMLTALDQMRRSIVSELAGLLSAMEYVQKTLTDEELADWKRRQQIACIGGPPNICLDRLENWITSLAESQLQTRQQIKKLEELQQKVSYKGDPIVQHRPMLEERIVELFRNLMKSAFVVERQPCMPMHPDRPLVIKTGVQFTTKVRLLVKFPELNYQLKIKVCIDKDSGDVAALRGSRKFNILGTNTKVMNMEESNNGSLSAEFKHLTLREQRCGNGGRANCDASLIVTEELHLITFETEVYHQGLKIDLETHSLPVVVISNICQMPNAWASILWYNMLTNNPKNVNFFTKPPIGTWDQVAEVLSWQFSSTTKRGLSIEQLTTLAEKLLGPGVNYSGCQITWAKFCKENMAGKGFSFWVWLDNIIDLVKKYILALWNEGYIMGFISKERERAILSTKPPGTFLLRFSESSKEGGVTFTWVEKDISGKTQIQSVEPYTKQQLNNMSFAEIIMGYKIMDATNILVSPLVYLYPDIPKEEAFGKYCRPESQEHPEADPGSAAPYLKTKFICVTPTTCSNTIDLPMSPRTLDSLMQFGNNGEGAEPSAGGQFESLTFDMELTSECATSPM
Outline: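 Endogenous STAT3-responsive cis-element activity was read in transiently transfected HepG2 cells after 24 h treatment. Reporter transcripts were quantified via RT-PCR and capillary electrophoresis, with DMSO as negative control and bidirectional curve fitting.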

[20] = ATG_PBREM_CIS: Attagene CIS-FACTORIAL HepG2 Assay for human Phenobarbital-responsive Enhancer Module (PBREM) (AID 2282955); conditions: HepG2 PBREM cis-reporter, Attagene multiplexed transcription; actives raise or lower the signal
Outline: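 HepG2, transient MRTU transfection, 24 h dosing; RNA → oligo(dT) RT → PCR → 6-FAM extension → HpaI → CE. Bidirectional fit vs DMSO.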

Measured: AC50

N#Cc1ccc(C(c2ccc(C#N)cc2)n2cncn2)cc1
not listed: [18] | [19] | [20]
inactive: all other assays above

CCN1CN(CC)CN(CC)C1
active: [1] 141 µM | [3] 97 µM | [4] 146 µM | [10] 166 µM | [12] 119 µM | [14] 138 µM | [15] 163 µM
not listed: [9] | [11] | [20]
inactive: all other assays above

Oc1c(Cl)cc(Cl)c(Cl)c1Cl
active: [8] 51.7 µM | [10] 70.8 µM | [11] 82.6 µM | [12] 26.5 µM | [13] 21.9 µM | [18] 43.4 µM | [17] 61.5 µM
not listed: [15] | [16] | [19] | [20]
inactive: all other assays above

CCCCC1C(=O)N(c2ccccc2)N(c2ccccc2)C1=O
active: [12] 1.44 µM
not listed: [8] | [13] | [19]
inactive: all other assays above

CC(C)=NNC(N)=S
active: [7] 9.14 µM
not listed: [11] | [20]
inactive: all other assays above

c1ccc(-c2nc3ccccc3[nH]2)cc1
active: [12] 27.4 µM
not listed: [18] | [20]
inactive: all other assays above

CCCCCCCC(=O)OCC(COC(=O)CCCCCCC)OC(=O)CCCCCCC
not listed: [11] | [16] | [18] | [20]
inactive: all other assays above

Cc1cc(C)n(CO)n1
not listed: [9] | [15] | [16] | [20]
inactive: all other assays above

Cn1cccc1
active: [15] 25.7 µM
not listed: [16] | [20]
inactive: all other assays above

CCc1cccc(CC)c1
not listed: [18] | [20]
inactive: all other assays above

CCC1COC(=O)O1 (stereo not given)
active: [12] 16.6 µM
not listed: [18] | [19] | [20]
inactive: all other assays above

C/C=C/C=C/CCCCCCCO
active: [1] 168 µM | [2] 172 µM | [9] 168 µM | [10] 121 µM | [11] 76 µM | [12] 25.5 µM
not listed: [17] | [18] | [20]
inactive: all other assays above

CCCCCCCCCCCCc1ccc(O)cc1
active: [12] 1.53 µM
not listed: [18] | [20]
inactive: all other assays above

CC1(C)CC(O)CC(C)(C)N1[O]
active: [2] 27.7 µM
not listed: [3] | [11]
inactive: all other assays above

c1ccc2sc(SSN3CCOCC3)nc2c1
active: [1] 79.4 µM | [2] 105 µM | [7] 32.2 µM | [9] 69.6 µM | [10] 123 µM | [11] 100 µM | [14] 138 µM | [16] 59.2 µM | [19] 139 µM
inactive: [4] | [5] | [6] | [8] | [12]
